Assay results published in PubChem BioAssay (NCI).
About 79,000 compounds went through this panel and 15% of them were active in at least one assay; those are over-represented in the sample as a whole. A number with no mark means an inactive call. Activity calls are given as the source filed them. No stated cut-off is given here; in the data, active means growth inhibition above about 70%; inactive means the rest.

Key:
[1] = NCI Yeast Anticancer Drug Screen. Data for the rad50 strain (AID 155);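 further: 0% = growth of vehicle-only cultures of the same strain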; conditions: S. cerevisiae rad50 strain growth inhibition, active compounds read high
In short: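 DNA repair mutant yeast, compound exposure, growth read-out; inhibition is taken relative to vehicle.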

[2] = NCI Yeast Anticancer Drug Screen. Data for the mec2-1 strain (AID 157); conditions: S. cerevisiae mec2-1 strain, active compounds read high
In short: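 mec2-1 yeast strain, carrying an alteration in DNA damage repair or cell cycle control, was exposed to compounds; growth inhibition was measured relative to vehicle-treated controls.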

[3] = NCI Yeast Anticancer Drug Screen. Data for the sgs1 mgt1 strain (AID 161);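 further: 0% = growth of cultures given vehicle only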; conditions: S. cerevisiae sgs1 mgt1 strain, active compounds read high
In short: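 Compounds are added to genetically altered yeast, and growth is compared with cultures given vehicle alone to give percent inhibition.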

[4] = NCI Yeast Anticancer Drug Screen. Data for the cln2 rad14 strain (AID 165);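 further: 0% = growth equal to vehicle treated cultures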; conditions: S. cerevisiae cln2 rad14 strain, active compounds read high
In short: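 Yeast carrying cln2 and rad14 alterations (cell cycle control and DNA damage repair) were exposed to compounds. Growth inhibition was measured against vehicle-treated controls.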

[5] = NCI Yeast Anticancer Drug Screen. Data for the bub3 strain (AID 167); conditions: S. cerevisiae bub3 mutant strain, active compounds read high
In short: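 In this screen, a yeast mutant lacking normal mitotic checkpoint function is challenged with compound. Relative growth versus vehicle gives the inhibition value.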

[6] = NCI Yeast Anticancer Drug Screen. Data for the mlh1 rad18 strain (AID 175); conditions: S. cerevisiae mlh1 rad18 strain growth inhibition, active compounds read high
In short: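 Growth inhibition of the yeast strain was measured after compound exposure and expressed relative to vehicle-treated controls. The strain carries defined defects in DNA damage repair.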

[7] = at 5.0 µM (retest, dose inferred, filed as 0.5)
[8] = at 50.0 µM (retest, dose inferred, filed as 5.0)

Structure (SMILES)	growth inhibition [1, 7]	growth inhibition [1, 8]	growth inhibition ([1]; at 50.0 µM)	growth inhibition [2, 7]	growth inhibition [2, 8]	growth inhibition ([2]; at 50.0 µM)	growth inhibition [3, 7]	growth inhibition [3, 8]	growth inhibition ([3]; at 50.0 µM)	growth inhibition [4, 7]	growth inhibition [4, 8]	growth inhibition ([4]; at 50.0 µM)	growth inhibition [5, 7]	growth inhibition [5, 8]	growth inhibition ([5]; at 50.0 µM)	growth inhibition [6, 7]	growth inhibition [6, 8]	growth inhibition ([6]; at 50.0 µM)
NC(Cc1ccccc1)c1ccc2cccc3c2c1CC3 (configuration not stated)	-5%	4%	0.3%	-5%	8%	33.8%	-2%	25%	5.55%	-6%	-1%	-4.25%	-2%	9%	21.1%	-2%	34%	51.5%
CC(C)c1ccc(N2C(=O)C=CC2=O)cc1	98% (active)	97% (active)	99.7% (active)	98% (active)	99% (active)	99.7% (active)	95% (active)	98% (active)	99.5% (active)	91% (active)	99% (active)	99.5% (active)	98% (active)	98% (active)	99.5% (active)	95% (active)	98% (active)	99.2% (active)
CCc1cccc(C(C)C)c1N1C(=O)C(=O)C(c2nc3ccccc3s2)C(=O)C1=O	65%	65%	85.2% (active)	23%	23%	87.3% (active)	71% (active)	71% (active)	83.8% (active)	51%	51%	85% (active)	34%	34%	86% (active)	36%	36%	88.2% (active)
Nc1n[nH]c(=O)c2cccnc12	-1%	-13%	0.7%	2%	-12%	-7.95%	-1%	-13%	-10.2%	5%	-13%	17%	1%	-4%	12.9%	2%	-14%	3.25%
O=C(c1ccc(OCC(O)CN2CCN(c3ccccc3)CC2)cc1)c1cc2ccccc2c2ccccc12 (configuration not stated)	13%	85% (active)	61%	12%	78% (active)	82.8% (active)	17%	49%	44.6%	3%	80% (active)	91.5% (active)	10%	91% (active)	89.3% (active)	9%	87% (active)	96.2% (active)
CC(C)C(O)(C(=O)OCN1C(=O)C2C3C=CC(C2C1=O)C1C2C(=O)N(COC(=O)C(O)(C(C)C)C(C)O)C(=O)C2C31)C(C)O (configuration not stated)	0%	-7%	28.5%	-2%	11%	52%	-7%	17%	37.9%	0%	-2%	18.1%	5%	9%	-2%	-3%	2%	30.6%
CC(C)CCCC(=O)CCCCCCC(=O)CCN(O)C(=O)C(N)CO (configuration not stated)	98% (active)	98% (active)	92.9% (active)	99% (active)	99% (active)	93.5% (active)	98% (active)	99% (active)	94.2% (active)	96% (active)	97% (active)	90.5% (active)	99% (active)	98% (active)	93.4% (active)	98% (active)	98% (active)	92% (active)
CCOC(=O)C1(C#N)C(c2ccccc2)CC(O)(c2ccc([N+](=O)[O-])cc2)C(C(=O)c2ccc([N+](=O)[O-])cc2)C1c1ccccc1 (configuration not stated)	-10%	-25%	15.6%	5%	-12%	14.3%	-8%	0%	-6.4%	-18%	-17%	31.4%	-13%	2%	6%	1%	-3%	21.2%
C#CC(CC)(CC)N=Cc1cc(Cl)cc(Cl)c1O	65%	94% (active)	89.2% (active)	42%	97% (active)	91.8% (active)	58%	99% (active)	92% (active)	41%	72% (active)	88.7% (active)	51%	66%	90.7% (active)	69%	98% (active)	90.5% (active)
